Measurements from PubChem BioAssay (NCATS).
Records with an inconclusive call do not appear. The source made the active and inactive calls. Calls follow the shape of the dose curve; as a rule, active = well fitted cell-killing curve with a large enough effect; inconclusive = small, poorly fitted or top-dose-only effect; inactive = flat fitted curve, though single readings scatter.

experiment: qHTS of pediatric cancer cell lines to identify multiple opportunities for drug repurposing: Primary screen for Rh18 cells (AID 1347102); settings: Rh18 rhabdomyosarcoma viability, CellTiter-Glo luminescence, 48 h; series mostly up to 46 µM; also: nearly all actives have a fitted effect of over 65% in size
Method in brief: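 Viability after 48 h compound treatment at 37C, 500-1,000 cells/well, read as ATP luminescence with CellTiter-Glo. Primary screens used 11-point (MIPE, 0.78 nM-46 µM) or 8-point (NPC, 0.59 nM-46 µM) final concentrations; follow-up screens used 11-point dilutions.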
Potency is read from the fitted curve at half-maximal effect.

Structure (SMILES)	Potency
CCc1ccc(C(=O)Nc2cc(CN3CCN(C)CC3)cc(C(F)(F)F)c2)cc1C#Cc1cnc2ccnn2c1	14.8 µM (active)
Cc1[nH]c(C=C2C(=O)Nc3ccccc32)c(C)c1CCC(=O)O	23.5 µM (active)
N[C@H]1CN(c2c(F)cc3c(=O)c(C(=O)O)cn(C4C[C@@H]4F)c3c2Cl)CC12CC2 (some centres undefined)	inactive
COc1cc(OC)cc(-c2ccc3ncc4ccc(=O)n(-c5ccc(N6CCNCC6)c(C(F)(F)F)c5)c4c3c2)c1	14.8 µM (active)
CN(N=O)C(=O)N[C@H]1C(O)OC(CO)[C@@H](O)[C@H]1O (some centres undefined)	inactive
C[C@H](CCC(=O)O)[C@H]1CCC2C3C[C@H](O)[C@@H]4C[C@H](O)CC[C@]4(C)C3CC[C@@]21C (some centres undefined)	inactive
CC(C)NC[C@@H](C(=O)N1CCN(c2ncnc3c2[C@H](C)C[C@H]3O)CC1)c1ccc(Cl)cc1	5.9 µM (active)
COC(=O)C=CC(=O)OC	inactive
O=C1NC(O)CCN1[C@@H]1O[C@H](CO)[C@H](O)[C@H]1O (some centres undefined)	inactive
CCN(CC)Cc1ccc2cc(COC(=O)Nc3ccc(C(=O)NO)cc3)ccc2c1	0.743 µM (active)
COc1ccc(S(=O)(=O)Nc2cccnc2Nc2ccc(O)cc2)cc1	inactive
CNC(=O)c1cccc(-c2ccc3c(N4CCOC[C@H]4C)nc(N4CCOC[C@H]4C)nc3n2)c1	0.332 µM (active)
NC1=N[C@H]2[C@H](CS[C@H]2CCCCC(=O)O)N1	inactive
C=CCNc1c(O)cc2c(O)c1C[C@@H](C)C[C@H](OC)[C@@H](O)[C@@H](C)C=C(C)[C@H](OC(N)=O)[C@@H](OC)C=CC=C(C)C(=O)N2	0.935 µM (active)
Cn1cnc(=N)c2[nH]cnc21	0.264 µM (active)
O=C(NC1CC1)c1cccc(-c2ccc3c(NC(=O)C4CC4)n[nH]c3c2)c1	2.96 µM (active)
CN[C@@H]1C[C@H]2O[C@@](C)([C@H]1OC)n1c3ccccc3c3c4c(c5c6ccccc6n2c5c31)C(=O)N[C@H]4O	0.59 µM (active)
COc1cc2c(Nc3ccc(Cl)c(Cl)c3F)ncnc2cc1OCC1C[C@@H]2CN(C)C[C@H]2C1	18.7 µM (active)
FC(F)c1nc2ccccc2n1-c1nc(N2CCOCC2)nc(N2CCOCC2)n1	0.935 µM (active)
C=C1C(=CC=C2CCC[C@]3(C)[C@@H]([C@H](C)CCCC(C)(C)O)CC[C@@H]23)C[C@@H](O)C[C@@H]1O	5.26 µM (active)
COc1cc(C)c(C=CC(C)=CC=CC(C)=CC(=O)O)c(C)c1C	inactive
NC(=O)c1ncn([C@@H]2O[C@H](CO)[C@@H](O)[C@@H]2O)c1O	inactive
CC(C)OC(=O)[C@H](C)N[P@](=O)(OC[C@H]1O[C@@H](n2ccc(=O)[nH]c2=O)[C@](C)(F)[C@H]1O)Oc1ccccc1	inactive
O=C1NC(=O)C(=Cc2ccc3nccc(-c4ccncc4)c3c2)S1	0.469 µM (active)
